# Experimental data published in PubChem BioAssay (NCI).
# Compounds without any hit were thinned out: in the full panel of roughly 79,000, 15% have a hit. Values without a mark were called inactive. The source made the active and inactive calls. Rule as the data show it: active = growth inhibition above about 70%; inactive = the rest. Where a SMILES comes first, the peptide text is derived from it. The star is where a group is joined. Cbz = O=C(OCc1ccccc1)*
# Columns and labels:
# [1] = NCI Yeast Anticancer Drug Screen. Data for the rad50 strain (AID 155);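 also: 0% = growth of vehicle-only cultures of the same strain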; details: S. cerevisiae rad50 strain growth inhibition; at 50.0 µM; active compounds read high
# In short: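 Readout: growth inhibition relative to vehicle-treated cultures. Compound exposure was carried out in a genetically defined yeast strain deficient in DNA damage repair.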
# [2] = NCI Yeast Anticancer Drug Screen. Data for the mec2-1 strain (AID 157); details: S. cerevisiae mec2-1 strain, at 50.0 µM, active compounds read high
# In short: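 Readout is yeast growth inhibition, normalised to vehicle-treated controls, in the mec2-1 strain exposed to compound.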
# [3] = NCI Yeast Anticancer Drug Screen. Data for the sgs1 mgt1 strain (AID 161);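 also: 0% = growth of cultures given vehicle only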; details: S. cerevisiae sgs1 mgt1 strain, at 50.0 µM, active compounds read high
# In short: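 Compounds are added to genetically altered yeast, and growth is compared with cultures given vehicle alone to give percent inhibition.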
# [4] = NCI Yeast Anticancer Drug Screen. Data for the cln2 rad14 strain (AID 165);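 also: 0% = growth equal to vehicle treated cultures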; details: S. cerevisiae cln2 rad14 strain, at 50.0 µM, active compounds read high
# In short: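 Relative to vehicle controls, growth inhibition of compound-treated cln2 rad14 yeast was recorded.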
# [5] = NCI Yeast Anticancer Drug Screen. Data for the bub3 strain (AID 167); details: S. cerevisiae bub3 mutant strain, at 50.0 µM, active compounds read high
# In short: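 Readout: yeast growth inhibition, expressed relative to vehicle-only wells. The test organism is a mutant strain from a panel with lesions in DNA repair or checkpoint genes.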
# [6] = NCI Yeast Anticancer Drug Screen. Data for the mlh1 rad18 strain (AID 175); details: S. cerevisiae mlh1 rad18 strain growth inhibition; at 50.0 µM; active compounds read high
# In short: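 Test agents were incubated with a yeast strain of defined genotype (DNA damage repair defect). Inhibition of growth was derived by comparison with vehicle-exposed cultures.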
SMILES,growth inhibition [1],growth inhibition [2],growth inhibition [3],growth inhibition [4],growth inhibition [5],growth inhibition [6]
Cc1ccc(C2(O)CC(c3ccc([N+](=O)[O-])o3)=NN2C(=O)COc2ccccc2Cl)cc1 (stereo not given),46.1%,-15.2%,-0.45%,0.15%,-1.9%,-6.45%
CSc1ccc(NC(=O)c2cccc([N+](=O)[O-])c2C(=O)O)cc1,5.05%,8.25%,13.2%,-6.35%,15.2%,1.6%
CNc1ncnc2nc[nH]c12,16.2%,-6.85%,2.9%,-3.15%,-8.5%,14.9%
O=C1c2ccccc2-c2cc(F)ccc21,18.3%,-10.4%,-7.4%,-6.25%,17.6%,-0.1%
CCOC(=O)c1cc(Cl)nc(Cl)c1,6.95%,-16.6%,-1.8%,-3.15%,4.5%,-10.4%
C(=N\C(/N=C/c1ccccc1)c1ccccc1)/c1ccccc1,0.4%,-4.8%,-3.25%,-43.8%,2.55%,-6.2%
CS(=O)(=O)C(c1nc2n(c1O)C(=N)N=N2)c1nc2n(c1O)C(=N)N=N2 (stereo not given),-3.2%,12.1%,-6.15%,-17.1%,-5.2%,9.8%
O=[N+]([O-])c1ccc(OS(=O)(=O)O)cc1,17.8%,4.45%,20.5%,-9.85%,-4.1%,8.55%
COc1ccc2c(c1)c1c3c(ccc4ncn2c43)N(CCO)CCN=1,-19.6%,-52%,-25.9%,-23.5%,-12%,1.6%
CC(C)CCOC(=O)NC(Nc1ccc(F)cc1)(C(F)(F)F)C(F)(F)F,-10.6%,-15.9%,-40.5%,-13.3%,-5.2%,-25.9%
O=C(O)c1ccc([N+](=O)[O-])cc1C(=O)c1cccs1,0.7%,-7.75%,4.6%,-2.35%,5.6%,-0.05%
COC(=O)N/N=C(/c1nc2ccc([N+](=O)[O-])cc2[nH]c1=O)C(O)c1ccc(OC)c(OC)c1 (stereo not given),-3.3%,0.35%,-3.05%,17.7%,26.5%,6.2%
CC(NC(=O)OCc1ccccc1)C(=O)NC(CO)C(N)=O (stereo not drawn) (Cbz-Ala-Ser-NH2; configuration not given here),6.15%,-6.5%,-0.25%,19.2%,5.95%,8.1%
CCOC(=O)c1cnc(NCCCCCCNc2ncc(C(=O)OCC)c(=O)[nH]2)[nH]c1=O,29.7%,-1.5%,-3.65%,-6.8%,-3.1%,21.7%
CCn1c(SCC(=O)N/N=C/c2ccccc2)nc2ccccc2c1=O,5.65%,6.95%,3.8%,-4.55%,-1.3%,-33.7%
O=C1c2ccccc2C(=O)C1(c1ccccn1)[N+](=O)[O-],5.55%,1.45%,-0.2%,2%,13.6%,3.95%
Cc1ccc2nc[nH]c(=O)c2c1,-1.1%,13.3%,7.85%,-70.6%,19.4%,-12.8%
O=C(O)C(O)C(O)C(O)C(O)C(=O)O (stereo not given),7.35%,-13.1%,12%,-1.55%,-5.1%,3.15%
CC(=O)OCCn1c(C)nc2cc(Cl)c(Cl)cc21,33.1%,5.45%,16.3%,31.9%,23.7%,36.2%
CC[N+](C)(CCO)C(Cc1ccccc1)c1ccccc1 (stereo not given),8.5%,-3.5%,-0.1%,-16.1%,19.5%,-1.7%

SMILES,growth inhibition [1],growth inhibition [2],growth inhibition [3],growth inhibition [4],growth inhibition [5],growth inhibition [6]
Cc1cccc(NC(=O)/C(=N\NC(C)(C)C)C2NC(=S)NC2=O)c1C (stereo not given),-2.25%,-29.8%,-38.5%,-6.6%,-16.4%,-39.1%
CNCC(=O)NC(CO)C(=O)NC(CO)C(=O)NC1C(C(N)=O)OC(n2ccc(N)nc2=O)C(O)C1O (stereo not given),13.3%,10.3%,8.75%,38.5%,23.9%,24.3%
O=[N+]([O-])c1cccc2c(-c3nccc4c([N+](=O)[O-])cccc34)nccc12,-16.9%,-1.35%,-19.4%,-21.8%,-16.2%,-19%
O=[N+]([O-])c1ccc(Nc2ccccc2)c([N+](=O)[O-])c1,2.4%,-12.8%,-1.4%,-32.2%,-7.05%,8.5%
C=CC(=O)NC(=O)/C=C/c1cccnc1,17.4%,-8.05%,1%,-3.25%,10.7%,5.5%
CC(=O)Nc1ccc2c(c1)C(P(=O)(OC(C)C)OC(C)C)c1ccccc1-2 (stereo not given),6%,19.6%,18.1%,-1.4%,34.4%,-2.8%
O=C(Nc1ccccc1)C1C2C=CC(C2)C1C(=O)Nc1ccccc1 (stereo not given),0.2%,27.9%,5.05%,-11.7%,21.4%,-8.25%
O=C(NC1CCCCC1NC(c1ccccc1)(c1ccccc1)c1ccccc1)C(=O)NC1CCCCC1NC(c1ccccc1)(c1ccccc1)c1ccccc1 (stereo not given),-33.9%,-22.4%,-13.7%,12.1%,-10.1%,-2.35%
COc1cccc(CN2CCCN(Cc3cccc(OC)c3O)C2c2ccccc2)c1O,22.1%,3.2%,1.8%,-6.45%,0.9%,12.4%
N#CC(=C1C=CC(=NOC(=O)c2ccccc2)C=C1)c1ccccc1,-0.75%,1.2%,4.8%,-5.75%,-2.7%,-6.85%
O=NC1CC=CC1Cl (stereo not given),18.6%,0.1%,0.65%,9.5%,-8.1%,22.2%
CC(=O)OCCOCCCl,-12.8%,20.2%,1.5%,-13.3%,19.2%,12.1%
O=c1oc2c(Cl)cc(Cl)cc2cc1-c1nc2ccccc2[nH]1,29.1%,38.2%,15.6%,9.65%,14.1%,12.6%
CC(C)(C)c1cc(C#N)cc(Br)c1O,98.6% (active),98.7% (active),99.3% (active),97.2% (active),97.7% (active),98.7% (active)
Cn1ncc2c(=S)[nH]c(=S)[nH]c21,19.4%,-9.25%,2.5%,7.85%,2.3%,1.85%
Cc1[nH]nc2c1NC(=O)OC(C)C2 (stereo not given),11.8%,-2.9%,0.9%,-9.85%,-2.85%,2.9%
CCC[N+](CCC)=c1ccc2nc3c(C)cc(N(CC)CC)cc3sc-2c1,-60.6%,-6.45%,-20.6%,-126%,-130%,-39.2%
COc1c(NC(=O)C(Br)C(Br)C(=O)O)cccc1[N+](=O)[O-] (stereo not given),-20.9%,19.5%,-7.65%,85% (active),-2.85%,-2.25%
NC(N)=Nc1ccc(CC(N)C(=O)NCC(=O)C(CC(=O)O)c2ncc(NC(=O)C(F)(F)F)o2)cc1 (stereo not given),-17.4%,-1.75%,-5.15%,-4%,-19.6%,7.35%
COc1ccc(CCCC2C(=O)CC(C)OC2=O)cc1OC (stereo not given),-26.9%,3.25%,2.1%,-25.8%,3.05%,-0.4%
